Bioassay records as filed in PubChem.
12-LOX inh: blocks human arachidonate 12S-lipoxygenase | Potency, µM (top dose mostly 108 µM), for inactives: top-dose activity change, negative = inhibition, most hits filed as inhibitors | 1.1% of 580,000 active | purified 12hLO, xylenol orange hydroperoxide absorbance | P18054; further: on the % scale 0 is the no-effect control and ±100 the full control effect
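Hydroperoxide product was detected by ferrous iron/xylenol orange as the 573 to 405 nm absorbance ratio. Arachidonic acid at 40 uM (final) was turned over for 30 min at room temperature by 150 nM human 12hLO, pH 7.0 Hepes buffer, after 15 min compound preincubation.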
EPAC2 antag: antagonists of human EPAC2. EPAC2 GEF exchange of Rap1B-BODIPY-GDP, fluorescence. Q8WZA2. Potency, µM (series often up to 114 µM), without a hit: at the highest dose activity, negative = inhibition, most hits filed as inhibitors. 0.18% of 360,000 active; further: on the % scale 0 is the no-effect control and ±100 the full control effect; nearly all actives have a fitted effect of over 45% in size
USP1 inh: inhibitors of human USP1/UAF1 deubiquitinase; Potency, µM (series often up to 57.1 µM), inactives show at the highest dose activity change, negative = inhibition, actives largely listed as inhibitors; O94782; 0.23% of 390,000 active; AID 743255; recombinant USP1/UAF1, Ub-Rhodamine cleavage fluorescence; further: on the % scale 0 is the no-effect control and ±100 the full control effect; nearly all actives have a fitted effect of over 60% in size
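High-throughput fluorogenic screen: 1nM USP1/UAF1 complex, Ub-Rho substrate 150nM final, 50mM HEPES pH 7.8 with 0.5mM EDTA, 0.1 mg/ml BSA, 1mM TCEP and 0.01% Tween-20.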
EPAC1 antag: antagonists of human EPAC1; Potency, µM (series often up to 115 µM), without a hit: top-dose activity change, negative = inhibition, hits mostly inhibitors; 0.14% of 360,000 active; O95398; EPAC1 GEF assay, Rap1b-BODIPY-GDP exchange fluorescence;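 further: plate controls were vehicle for no effect and positive control for full effect; nearly all actives have a fitted effect of over 50% in size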
EPAC1 ag: agonists of human EPAC1 | O95398 | EPAC1 agonist qHTS, biochemical assay; response scale: 100% = response to 6.5 mM cAMP | Potency, µM (titrated, usually from 154 µM), for the others: top-dose activation, usual class: activators | 0.073% of 360,000 active | AID 720707; further: nearly all actives have a fitted effect of over 60% in size
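Normalized to 6.5 mM cAMP, activity reflects EPAC1-catalysed release of BODIPY-GDP from Rap1B, followed kinetically over 30 min at 480 nm excitation, 540 nm emission. Reaction contained 100 nM EPAC1, 250 nM Rap1B-BODIPY-GDP, 50 uM GDP.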
EPAC2 ag: agonists of human EPAC2 (RAPGEF4) | Q8WZA2 | EPAC2 activation, biochemical qHTS; response scale: 100% = 6.5 mM cAMP response | Potency, µM (series often up to 154 µM), for inactives: top-dose activation, hits mostly activators | 0.079% of 360,000 active | AID 720711; further: nearly all actives have a fitted effect of over 50% in size
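EPAC2 (100 nM) mixed with Rap1B loaded with BODIPY-GDP (250 nM) plus 50 uM unlabeled GDP; compounds pinned in, 5 min RT, then read every 5 min for 30 min (ex 480, em 540 nm). Normalized to cAMP control.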
* marks the source's active call; other numbers are inactive results; i = inactive; ? = inconclusive; / = no result shown; ! = a repeat was not active; [ ] = another dose, or the depositor's remark. This is a sample that favours compounds with a hit; in the whole collection about 1.3% have one here. The call rests on the fitted dose curve; in most records, active means well fitted curve in the direction sought with a large enough effect; inconclusive means small, poorly fitted or top-dose-only effect, or another doubt; inactive means no such curve, though single readings can be large; an effect the other way counts as inactive or inconclusive. Potency means the concentration at half of the fitted maximal effect.

SMILES	12-LOX inh	EPAC2 antag	USP1 inh	EPAC1 antag	EPAC1 ag	EPAC2 ag
CNc1c(NC(=O)CC(=O)OC)c(=O)oc2ccccc12	7%	/	/	/	/	/
COc1cccc(/C=C(\C#N)C(=O)NC2CCS(=O)(=O)C2)c1 (centres undefined)	-20%	19%	-19%	7%	-5%	3%
O=C(Cc1c[nH]c2ccccc12)OCc1ccc(-c2ccccc2)cc1	35%	/	/	/	/	/
CCCc1nc(C)cc(N2CCC(NCCc3ccc(Cl)cc3)CC2)n1	8.9µM*	/	/	/	/	/
COc1cccc(NC(=O)CSc2nnc(COc3ccc4c(c3)CCCC4)o2)c1	14µM*	-6%	-20%	0%	10%	9%
Cc1cc(C)cc(N=Cc2[nH]c3ccc(Br)c(Cl)c3c2O)c1	?	5%	-22%	-6%	29%	12%
CCCOC(=O)c1ccc(Oc2c(C)oc3cc(O)ccc3c2=O)cc1	10%	/	/	/	/	/
CC(C)OC(=O)/C(C#N)=C\c1ccc(-c2cc(Cl)ccc2Cl)o1	-18%	/	/	/	/	/
CCC(C(=O)Nc1ccccc1N1CCCC1)c1ccccc1 (centres undefined)	2%	5%	-9%	-4%	-1%	-6%
CCOC(=O)C1(CCCc2ccccc2)CCN(C(=O)[C@@H]2C[C@@H](C)NC(=S)N2)CC1	45µM*	-9%	-7%	-1%	13%	4%
COc1ccc(S(=O)(=O)/N=C2\C=C(Nc3ccc(O)cc3)C(=O)c3ccccc32)cc1	-8%	-21%	7.1µM*	?	13%	20%
COc1cc(OC)c2c(C)c(CC(=O)NCc3ccc(F)cc3)c(=O)oc2c1	5%	/	/	/	/	/
COc1ccc(CN2CCN(Cc3c[nH]c4ccccc34)CC2)cc1	0.71µM*	-1%	-6%	12%	13%	9%
COc1cc(C(=O)OCc2ccccc2C#N)ccc1C	-1%	/	/	/	/	/
COc1ccc(-c2n[nH]c(=S)n2C2CCCCC2)cc1	45µM*	0%	-15%	11%	2%	-6%
CC(=O)NC1(C)CCCN(Cc2cccc(Nc3ccccc3)c2)C1 (centres undefined)	-21%[176 µM]	/	/	/	/	/
Cc1cc(C)c(S(=O)(=O)/N=C2/C=C(Sc3ncn[nH]3)C(=O)c3ccccc32)cc1C	?	?	1.3µM*	45µM*	11%	16%
COc1ccc(/C=C2\SC(=O)N(CCCC(=O)Nc3cc(Cl)ccc3C(=O)O)C2=O)cc1	35µM*	-1%	-18%	-16%	0%	-3%
CCc1c(C(=O)N2CCc3c(c(C(=O)O)nn3CC3CC3)C2)csc1C	35µM*	/	/	/	/	/
CNc1ccc2c3c(cccc13)C(=O)N(C)C2=O	5%	i	321%	-23%	100µM*	?
COC(=O)c1ccc(COc2ccccc2Br)cc1	6%	/	/	/	/	/
O=C(Cn1nc(-c2ccccc2)c2ccccc2c1=O)Nc1cccc(C(F)(F)F)c1	35%	/	/	/	/	/
COc1cccc([S+](=O)([O-])N2CCn3c(nn(-c4cccc(Cl)c4)c3=O)C2)c1	6.3µM*	/	/	/	/	/
c1csc(-c2nn3c(Cn4cnc5ccccc54)nnc3s2)c1	?	2%	-11%	6%	7%	8%
Cc1nn2c(c1-c1cccnc1N1CCOCC1)N(CCC(C)C)CCC2	18µM*	/	/	/	/	/
SMILES	12-LOX inh	EPAC2 antag	USP1 inh	EPAC1 antag	EPAC1 ag	EPAC2 ag
COc1ccc(CN2CCn3c(nnc3C3CCNCC3)C2)cc1	10%[6.33 µM]	/	/	/	/	/
CC1=NN(c2cccc(C(=O)O)c2)C(=O)/C1=C\C=C/c1ccccc1	?	16µM*	?	-6%	-3%	0%
Cc1ccc(S(=O)(=O)NC(=O)Nc2ccc(N(C)C)cc2)cc1	-3%	-7%	18µM*	9%	-5%	10%
Cn1c(C(=O)Nc2ccccc2Cl)c(Cl)c2ccccc21	6%	/	/	/	/	/
Cc1ccc(C(=O)COC(=O)C2C3CC4C(OC(=O)C42)C3Br)cc1 (centres undefined)	2%	/	/	/	/	/
Fc1ccc(NC(=S)N/N=C/c2cccc(Br)c2)c(F)c1	-20%	0%[57.1 µM]	-26%	6%	-6%	2%
CC(=O)Nc1ccc(NC(C)C(=O)Nc2ccc(Cl)cn2)cc1 (centres undefined)	8%	/	/	/	/	/
Cc1ccc(-c2cc(-c3ccccc3Cl)c(C#N)c(N)n2)o1	7.1µM*	-8%	-10%	-26%	11%	14%
O=C(O)C1Nc2c(O)cc(Cl)c([N+](=O)[O-])c2C2C=CCC12 (centres undefined)	?	-17%	?	13µM*	15%	15%
Cc1ccc(-c2cc(C(=O)N3CC(C)OC(C)C3)c3ccccc3n2)o1 (centres undefined)	?	5%	-25%	1%	1%	-5%
CCCC(=O)OCCNc1cc(SCc2ccco2)c2nonc2c1[N+](=O)[O-]	?	-7%	-8%	40µM*	1%	-10%
Cc1cc2c(=Cc3ccc(N(C)C)cc3)c3ccccc3n2[n+]1C	-57%	-28%	?	-19%	-2%	-3%
O=C1[C@H]2CC[C@H](CN(Cc3ccc(-n4ccnc4)cc3)C2)N1CC1CCC1	74%	/	/	/	/	/
COC(=O)c1ccc(COc2ccc3c(=O)c(Oc4cccc(C)c4)c(C(F)(F)F)oc3c2)cc1	0%	/	/	/	/	/
O=C(/C=C/c1ccco1)NCc1ccc(F)cc1	32µM*	-1%	1%	-15%	-7%	2%
COc1cc(-c2cc(C(=O)Nc3cccc(S(=O)(=O)N(C)C)c3)c3ccccc3n2)cc(OC)c1OC	-15%	-2%	-8%	-15%	11%	12%
NS(=O)(=O)c1ccc2c(c1)C1C=CCC1C(C1CC=CCC1)N2 (centres undefined)	?	12%	-24%	71µM*	0%	5%
CCCCC(CC)CNC(=S)NCc1ccc(C)cc1 (centres undefined)	32µM*	/	/	/	/	/
Cc1ccc(-c2cn3c(n2)CO[C@@H](CNC(=O)c2ccc(Cl)cc2)C3)cc1	5%[176 µM]	/	/	/	/	/
CCN(CC)CCC=C(c1cccs1)c1cccs1	50µM*	16%	?	-9%	5%	-2%
Clc1cccc(-c2nn3c(Cn4cnc5ccccc54)nnc3s2)c1	10µM*!	14%	-8%	1%	-11%	4%
